In PubChem BioAssay one finds composite z-score and z-score data, which are given here for five molecules.

Experiment [1] can be described thus: compounds binding Alexa647 anti-His antibody – biochemical, small-molecule microarray, 635 nm fluorescence, artefact control for SMM control protein annotation, primary screen (AID 1128).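 Note: score merges feature fluorescence with signal-to-noise for each printed compound spot.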 The following applies: higher = more signal.
Experiment [2] relates to Human papillomavirus type 1a E7 protein (residues 1-88). As to the kind of experiment: HPV1a E7 small-molecule binders, primary screen, biochemical, small-molecule microarray, residues 1-88, 635 nm (AID 1129). The note with it: small-molecule microarray binding, fluorescence 635 nm; higher = more signal.
The target of experiment [3] is Focal adhesion kinase 1 (Homo sapiens) (UniProt Q05397). The experiment is described as follows: PTK2 protein binding on printed compound slides – biochemical, small-molecule microarray, 635/667 nm fluorescence, BSA, DTT, primary screen (AID 1130).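 Note: composite of spot emission at 667 nm and signal to noise over triplicate slides.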 The note with it: 635 nm fluorescence, higher = more signal.
Focal adhesion kinase 1 (Homo sapiens), sequence (Q05397 whole entry, looked up): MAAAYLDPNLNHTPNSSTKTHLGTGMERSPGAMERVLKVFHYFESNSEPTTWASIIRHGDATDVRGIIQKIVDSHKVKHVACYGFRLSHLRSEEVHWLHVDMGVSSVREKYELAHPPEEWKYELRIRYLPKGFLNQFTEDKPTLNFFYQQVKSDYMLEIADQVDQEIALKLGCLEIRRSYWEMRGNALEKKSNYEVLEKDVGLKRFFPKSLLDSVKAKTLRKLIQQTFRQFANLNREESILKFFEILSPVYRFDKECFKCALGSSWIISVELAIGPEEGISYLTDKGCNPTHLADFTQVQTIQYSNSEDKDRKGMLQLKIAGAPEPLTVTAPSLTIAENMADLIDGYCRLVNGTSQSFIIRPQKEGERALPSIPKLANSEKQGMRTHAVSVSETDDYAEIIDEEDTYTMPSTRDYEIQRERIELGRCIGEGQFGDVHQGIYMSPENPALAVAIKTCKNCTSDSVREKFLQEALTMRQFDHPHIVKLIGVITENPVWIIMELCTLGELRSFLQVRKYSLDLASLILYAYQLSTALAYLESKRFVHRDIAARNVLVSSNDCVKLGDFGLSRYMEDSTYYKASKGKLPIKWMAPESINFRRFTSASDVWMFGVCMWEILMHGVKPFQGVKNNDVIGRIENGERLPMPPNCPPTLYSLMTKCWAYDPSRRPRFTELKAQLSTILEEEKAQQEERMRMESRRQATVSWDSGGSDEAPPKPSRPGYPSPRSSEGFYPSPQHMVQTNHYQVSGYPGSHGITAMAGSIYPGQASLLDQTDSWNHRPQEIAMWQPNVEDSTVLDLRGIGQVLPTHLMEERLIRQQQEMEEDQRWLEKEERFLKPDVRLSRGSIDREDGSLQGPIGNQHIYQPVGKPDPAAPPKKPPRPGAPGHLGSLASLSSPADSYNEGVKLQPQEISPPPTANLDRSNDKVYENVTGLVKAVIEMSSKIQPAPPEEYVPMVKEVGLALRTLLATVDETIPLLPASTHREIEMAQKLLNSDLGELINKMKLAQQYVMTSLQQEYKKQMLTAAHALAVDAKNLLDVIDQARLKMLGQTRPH
Experiment [4] deals with Fibrinogen (Alexa647-labelled). As to the kind of experiment: Alexa647-fibrinogen binding to printed small molecules – biochemical, small-molecule microarray, 635/667 nm fluorescence, artefact control for SMM control-protein annotation, profiling panel (AID 1131).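 Note: z-score merges 667 nm fluorescence with per-spot signal-to-noise over triplicate slides.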 The note with it: fibrinogen-A647 binding fluorescence, higher = more signal.
Experiment [5] concerns the target Follistatin (Homo sapiens) (UniProt P19883). The experiment is described as follows: FST protein binding to printed compounds – biochemical, small-molecule microarray, 635/667 nm fluorescence, primary screen (AID 1132). The note with it: 635 nm fluorescence, higher = more signal.
Experiment [6] has as its target Fibroblast growth factor 2 (Homo sapiens) (UniProt P09038). As to the kind of experiment: basic fibroblast growth factor binding to printed compounds – biochemical, small-molecule microarray, 635/667 nm fluorescence, primary screen (AID 1133). The following applies: FGF2, fluorescence 635/667, higher = more signal.
Experiment [7] can be described thus: JC-1 mitochondrial potential readout, lung cancer cells – cell-based, A549, JC-1 fluorescence, basal, 24 h, 100 nL, profiling panel (AID 1138).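 Note: A549 lung adenocarcinoma cells under basal conditions with no added stimulus; test concentration not given here.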 The note with it: higher = more signal.
Another experiment concerns Lefty1. As to the kind of experiment: Lefty1 protein binding to printed compounds – biochemical, small-molecule microarray, 635/667 nm fluorescence, primary screen (AID 1139). The following applies: fluorescence 635/667, higher = more signal.
Experiment [8] deals with wheat germ agglutinin (Triticum aestivum), Alexa647-labelled. The experiment is described as follows: Alexa647-WGA lectin binding to printed small molecules – biochemical, small-molecule microarray, 635/667 nm fluorescence, artefact control for SMM control-protein annotation, profiling panel (AID 1140).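 Note: score merges 667 nm feature emission with signal to noise over triplicate slides.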 The following applies: WGA-A647 binding, 635 nm fluorescence, higher = more signal.

Experiment [9] deals with Luciferin 4-monooxygenase (Photinus pyralis) (UniProt P08659). The experiment is described as follows: inhibition of purified Photinus pyralis luciferase – biochemical, luminescence, purified enzyme, 2006 set, primary screen (AID 1141).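 Note: cell-free assay with purified firefly luciferase at 100 ng per well in PBS; test concentration not given here.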 The following applies: purified firefly luciferase, SteadyGlo luminescence, 30 min; higher = more signal, called active from +8 up or from −8 down.
Luciferin 4-monooxygenase (Photinus pyralis), sequence (P08659 whole entry, looked up): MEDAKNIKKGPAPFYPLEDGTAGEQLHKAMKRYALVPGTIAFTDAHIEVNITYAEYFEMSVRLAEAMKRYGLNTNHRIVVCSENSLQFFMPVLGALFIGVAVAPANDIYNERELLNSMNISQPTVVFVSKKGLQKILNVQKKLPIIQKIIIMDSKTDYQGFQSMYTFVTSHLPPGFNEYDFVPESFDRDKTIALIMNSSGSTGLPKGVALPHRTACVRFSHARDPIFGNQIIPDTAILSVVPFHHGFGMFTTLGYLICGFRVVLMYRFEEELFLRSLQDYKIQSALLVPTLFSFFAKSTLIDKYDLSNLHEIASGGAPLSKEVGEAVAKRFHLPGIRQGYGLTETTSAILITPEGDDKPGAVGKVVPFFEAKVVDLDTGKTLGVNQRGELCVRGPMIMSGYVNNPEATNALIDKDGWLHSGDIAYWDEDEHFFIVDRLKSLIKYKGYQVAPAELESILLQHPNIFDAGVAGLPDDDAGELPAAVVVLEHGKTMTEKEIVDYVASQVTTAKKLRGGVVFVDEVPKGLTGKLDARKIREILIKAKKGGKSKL

The test system of experiment [10] is Wnt5a (protein binding on small-molecule microarray). As to the kind of experiment: small molecules binding Wnt5a protein – biophysical, small-molecule microarray, 635/667 nm fluorescence, primary screen (AID 1142).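 Note: fluorescence read at 667 nm with signal to noise per printed feature.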 The note with it: 635 nm fluorescence, higher = more signal.
Experiment [11] is described as follows: ATP-based viability of Huh7 replicon cells – cell-based, CellTiter-Glo luminescence, basal, 48 h, cytotoxicity control for HCV replication inhibitor project, primary screen (AID 1143).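 Note: Huh7 hepatoma cells carrying a hepatitis C replication reporter with no stimulus; test concentration not given here.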 The note with it: higher = more signal, called active from +8 up or from −8 down. Background: In antiviral work, replicon cells carry a viral genome segment that copies itself.

Experiment [12] can be described thus: Pseudomonas biofilm growth suppression – PAO1 strain, BacTiter-Glo luminescence, LB-PBS, primary screen (AID 1144). The following applies: P. aeruginosa PAO1 biofilm, 12 h, higher = more signal.
Experiment [13] in a line: basal CRE-LacZ reporter activity in PC12 – cell-based, unstimulated, primary screen (AID 1145). The note with it: no forskolin, luminescence, 4.5 h, higher = more signal, called active from +8 up or from −8 down.
Experiment [14] is described as follows: forskolin-driven CRE-LacZ activity in PC12 – cell-based, CRE-LacZ reporter, forskolin-stimulated, primary screen (AID 1146).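 Note: PC12 cells with 6xCRE LacZ reporter stimulated by forskolin 10 µM; beta-galactosidase reporter signal reflecting CREB driven transcription.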 The following applies: luminescence, 4.5 h, higher = more signal, called active from +8 up or from −8 down.
Experiment [15] addresses Streptavidin (Streptomyces avidinii) (UniProt P22629). The experiment is described as follows: compounds binding control protein streptavidin – biophysical, small-molecule microarray, 635/667 nm fluorescence, artefact control for SMM compound annotation, primary screen (AID 1147).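 Note: signal reflects streptavidin binding to arrayed compounds as a control protein.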 The note with it: higher = more signal.
A short description of experiment [16]: probe aInhba binding on compound microarray – biochemical, small-molecule microarray, 635/667 nm fluorescence, primary screen (AID 1148).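 Note: score merges 667nm spot fluorescence with signal-to-noise for antibody binding to printed compounds.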 The following applies: higher = more signal.
In experiment [17] the target is Torsin-1A (Homo sapiens) (UniProt O14656). As to the kind of experiment: TOR1A wild-type binding on microarray – cell lysate, small-molecule microarray, lysate, 635/667 nm, primary screen (AID 1149). The following applies: COS7 hTOR1A-WT lysate, 635 nm fluorescence, higher = more signal.
Torsin-1A (Homo sapiens), sequence (O14656 whole entry, looked up): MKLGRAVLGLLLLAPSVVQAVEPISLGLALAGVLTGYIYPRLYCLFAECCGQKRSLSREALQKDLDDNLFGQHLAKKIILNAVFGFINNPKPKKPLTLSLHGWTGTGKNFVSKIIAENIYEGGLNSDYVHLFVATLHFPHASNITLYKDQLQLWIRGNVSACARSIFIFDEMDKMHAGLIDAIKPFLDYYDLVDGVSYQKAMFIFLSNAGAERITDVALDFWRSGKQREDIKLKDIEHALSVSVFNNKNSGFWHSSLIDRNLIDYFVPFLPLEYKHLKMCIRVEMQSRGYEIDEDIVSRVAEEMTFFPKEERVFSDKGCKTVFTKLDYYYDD
For experiment [18] the target is unchanged. As to the kind of experiment: torsin A mutant lysate binding on microarrays – cell lysate, small-molecule microarray, COS7 lysate, 635/667 nm fluorescence, primary screen (AID 1150).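 Note: score pools 667 nm emission and signal to noise measuring lysate protein binding.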 The note with it: COS7 hTOR1A mutant lysate, 635 nm fluorescence, higher = more signal.
In experiment [19] the test system is Sonic hedgehog protein (Shh). The experiment is described as follows: Sonic hedgehog microarray binding compounds – biochemical, small-molecule microarray, 635/667 nm fluorescence, primary screen (AID 1151).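 Note: Shh protein binding to compounds spotted on small-molecule microarray slides; score combines spot fluorescence intensity with signal-to-noise across triplicate slides.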 The following applies: 635 nm fluorescence, higher = more signal.

Activity calls are given as the source filed them. Unless noted, the rule behind the calls is not given here.

Follistatin (Homo sapiens), sequence (P19883 whole entry, looked up): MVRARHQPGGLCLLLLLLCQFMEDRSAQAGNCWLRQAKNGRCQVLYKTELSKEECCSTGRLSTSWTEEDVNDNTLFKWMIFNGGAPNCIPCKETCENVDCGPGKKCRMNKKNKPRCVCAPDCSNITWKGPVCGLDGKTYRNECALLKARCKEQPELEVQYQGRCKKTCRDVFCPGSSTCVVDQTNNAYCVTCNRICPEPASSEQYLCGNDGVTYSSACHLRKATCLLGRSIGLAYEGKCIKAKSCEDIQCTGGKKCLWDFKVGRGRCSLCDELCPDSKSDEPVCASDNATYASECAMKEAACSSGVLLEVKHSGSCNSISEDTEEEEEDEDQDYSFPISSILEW
Fibroblast growth factor 2 (Homo sapiens), sequence (P09038 whole entry, looked up): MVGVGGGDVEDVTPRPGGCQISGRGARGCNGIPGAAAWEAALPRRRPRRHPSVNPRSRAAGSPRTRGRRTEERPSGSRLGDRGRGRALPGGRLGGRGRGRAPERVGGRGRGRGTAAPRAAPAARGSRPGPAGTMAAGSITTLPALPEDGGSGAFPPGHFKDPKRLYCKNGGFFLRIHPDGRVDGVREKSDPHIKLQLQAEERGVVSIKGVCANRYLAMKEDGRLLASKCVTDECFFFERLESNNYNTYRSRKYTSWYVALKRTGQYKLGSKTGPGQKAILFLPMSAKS
Streptavidin (Streptomyces avidinii), sequence (P22629 whole entry, looked up): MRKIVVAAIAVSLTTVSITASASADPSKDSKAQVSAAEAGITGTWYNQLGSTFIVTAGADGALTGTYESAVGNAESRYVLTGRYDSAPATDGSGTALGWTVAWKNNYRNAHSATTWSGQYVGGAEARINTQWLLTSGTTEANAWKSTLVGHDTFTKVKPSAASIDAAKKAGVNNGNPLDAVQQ

In the case of `O=C1N(CCS(=O)(=O)c2ccccc2)Cc2ccccc2C[C@]12N=C(c1ccc(OCCCO)cc1)O[C@@H]2c1ccccc1`, the composite z-score in experiment [1] is 2.51; in experiment [2], 1.08; in experiment [3], 0.342; in experiment [4] it was 0.356; in experiment [5], 1.5; in experiment [6], 1.91. For the same molecule, the composite z-score in the experiment on Lefty1 was determined as 0.557; in experiment [8], 1.13; in experiment [10], 0.775; in experiment [15], 0.196; in experiment [16], 0.537; with Torsin-1A (Homo sapiens) [17] it was 0.916. The composite z-score in the experiment with Torsin-1A (Homo sapiens) [18] was 1.02; in experiment [19], 1.51. Moreover, the z-score is 0.685 in experiment [7]; -1 (inactive) in experiment [9]; -3.53 (inactive) in experiment [11]; 0.81 (inactive) in experiment [12]; 0.0686 (inactive) in experiment [13]; -1.48 (inactive) in experiment [14].
As for `COCCOC(=O)N1C(=O)[C@@]2(c3cc(C#CCCO)ccc31)[C@H](c1ccc(O)cc1)N1[C@H](c3ccccc3)[C@H](c3ccccc3)OC(=O)[C@H]1[C@@H]2C(N)=O`, the composite z-score in [1] was found to be 3.05; in experiment [2], 0.215; in experiment [3], 0.0329; in experiment [4], 0.19; in experiment [5], 0.931; in [6], 0.347. Moreover, the composite z-score with Lefty1 is 0.296; in [8] it was 0.0204; in experiment [10], 0.453; in experiment [15], -0.656; in [16], 0.0388; with Torsin-1A (Homo sapiens) [17], 0.553. Also, the composite z-score is 0.883 in the experiment with Torsin-1A (Homo sapiens) [18] and 0.493 in [19]. For the same molecule, the z-score was -0.444 in [7]; 0.028 (inactive) in experiment [9]; -0.209 (inactive) in experiment [11]; 0.393 (inactive) in experiment [12]; 0.48 (inactive) in [13]; 0.73 (inactive) in [14].
For `CC(C)C(=C=CC[C@H](O)c1ccccc1OCCO)C[C@H](O)c1ccccn1`, the composite z-score in [1] stood at 1.93; in experiment [2], 0.958; in [3] it was 0.344; in experiment [4], 0.207; in experiment [5], 0.476; in experiment [6] it was 0.857. Moreover, the composite z-score was 0.649 in the experiment with Lefty1; 1.33 in experiment [8]; 0.257 in experiment [10]; -0.199 in experiment [15]; -0.0205 in experiment [16]; 0.635 with Torsin-1A (Homo sapiens) [17]. The composite z-score in the experiment with Torsin-1A (Homo sapiens) [18] was 1.59; in experiment [19] it was 1.63. Further, the z-score in [7] was 0.453; in [9] it was -0.88 (inactive); in experiment [11], -0.667 (inactive); in [12], -0.0531 (inactive); in [13] it was 4.99 (inactive); in experiment [14], 0.0622 (inactive).
As for `CC(=O)C1=CCC(c2ccccc2)N(S(=O)(=O)c2ccc(C)cc2)C1` (stereo not given), the composite z-score in experiment [1] was 1.8; in experiment [2], 1.19; in experiment [3], 0.362; in experiment [4], 0.757; in experiment [5] it was 0.798; in [6], -0.194. The composite z-score in the experiment on Lefty1 was 0.176; in experiment [8] it was 1.21; in experiment [10] it was -0.004; in [15], 1.69; in [16], -0.0087; in the experiment with Torsin-1A (Homo sapiens) [17], 0.911. Further, the composite z-score with Torsin-1A (Homo sapiens) [18] was 1.55; in experiment [19], -0.194. In addition, the z-score is -1.16 in experiment [7]; 1.6 (inactive) in [9]; -1.06 (inactive) in experiment [11]; -0.65 (inactive) in experiment [12]; -0.116 (inactive) in experiment [13]; 0.151 (inactive) in experiment [14].
Regarding `CC1CC/C=C\[C@H]2OC34C=CCN(Cc5ccccc5)C(=O)[C@H]3N(CCCCCO)C(=O)[C@@H]4C2C(=O)O1` (stereo not given in full), the composite z-score in experiment [1] is 0.15; in experiment [2], -0.825; in [3] it was 1.19; in experiment [4], -0.985; in experiment [5], -0.599; in [6] it was -0.754. Besides, the composite z-score with Lefty1 is -0.812; in experiment [8] it was -0.494; in experiment [10], 0.008; in experiment [15] it was -0.966; in [16] it was -0.242; with Torsin-1A (Homo sapiens) [17], -1.17. For the same molecule, the results for the composite z-score (with Torsin-1A (Homo sapiens) [18]; in experiment [19]) were -1.4 and -0.829, respectively. The z-score in experiment [7] is 1.37; in [9], -0.763 (inactive); in [11], 0.398 (inactive); in experiment [12], 1.96 (inactive); in [13] it was 1 (inactive); in experiment [14] it was 0.424 (inactive).
